Here are results for 114 molecules from ChEMBL document CHEMBL4513216, “Probing the Open Global Health Chemical Diversity Library for Multistage-Active Starting Points for Next-Generation Antimalarials” (ACS Infect Dis, 2020).

In all, about 69,000 compounds went through this assay and about 8,600 (12%) showed an effect of 50% or more. The sample holds strong results, similar compounds and a random draw of the others, so the mix is not that of the screen.

For the assay, the system named is Plasmodium berghei. The experiment in a line: Screen against P. berghei liver stage (PbLuc), transformed with Luciferase, at 10uM. The format is functional, HepG2. Particulars: tested at 10 uM.
For `CCOc1cc(F)ccc1NC(=O)N(C)Cc1cnn(C)c1`, the INHIBITION is 4.71%.
As for `O=C(Cn1c(=O)oc2ccccc21)N1Cc2cncnc2C1`, the figure is 15.4%.
The same measure for `Cc1cncc(C2CCCN(C(=O)c3c[nH]c(=O)[nH]c3=O)C2)n1` (centres undefined): 11%; for `CC(C)[C@H]1CN(C(=O)CO)C[C@@H]1N(C)C`: 14%; for `COc1cccc(N2CCN(CC(O)c3cc(C)sc3C)CC2)c1` (centres undefined): 63.1%.
As for `Cc1nc(C)n(CC2CCCN2CC(=O)Nc2cccnc2)n1` (centres undefined), the figure is -6.39%; as for `Cc1ccc(C(=O)N2CCSCC2)cc1N1CCNC1=O`, 48.5%.
Regarding `CCc1nc2ccccc2n1C(CC)C(=O)N(C)CCc1noc(C)n1` (centres undefined), the INHIBITION amounted to -4.12%.
As for `Cc1ccccc1OCC(=O)N1CC[C@]2(C[C@@H](OCC3CC3)CO2)C1`, the figure is -0.813%.
As for `CCNc1ncc(C(=O)NCc2csc(-c3cnccn3)n2)cn1`, the figure is -10.5%; as for `NCC1CCC(C(NC(=O)CC2CCCC2)c2ccccn2)CC1` (centres undefined), 1.11%.
Consider `O=C1CCCN1CCN1CCCC(c2ccn[nH]2)C1` (centres undefined), for which the INHIBITION was determined as -24.2%.
As for `Nc1nccnc1C(=O)NC1CCCN(Cc2c(F)cccc2F)C1` (centres undefined), the figure is 21.8%; as for `Cc1cccc(CS(=O)(=O)CC(=O)NCCCOC(C)C)c1`, 45%.
Turning to `CCN(Cc1ccccc1Cl)Cn1nc(C)c2c(C)onc2c1=O`, the INHIBITION was 40.2%.
With `CS(=O)(=O)NC1CC(=O)N(c2ccccc2Cl)C1` (centres undefined), the INHIBITION is listed as 28.7%.
As for `CNc1cc(N2CCCC2CNCc2cccnc2C)ncn1` (centres undefined), the figure is 21.5%; as for `COCCN1CCCC1Cn1nc(C)cc1C` (centres undefined), 32.3%.
As for `CC(=O)N1CCC(C(=O)N2CCOC(CC3CCCCC3)C2)CC1` (centres undefined), the figure is 54.8%; as for `CC(C)(C)c1nnc(CN2CCOC(Cn3cncn3)C2)o1` (centres undefined), 40.3%; as for `Cc1occc1C(=O)N1CCO[C@H]2[C@H](Oc3cccnc3)CC[C@@H]21`, 18.6%.
As for `O=C(CCCOc1cccc(F)c1)N1CCCC(n2cncn2)C1` (centres undefined), the figure is -49.5%; as for `CCc1nc(CNC2CCN(S(C)(=O)=O)CC2)cs1`, 28.3%; as for `O=C([C@H]1C[C@@H]2[C@@H](C1)OCCN2CC1CC1)N1CCCC1`, 5.36%.
As to `OCC1COCCN(Cc2cc(C3CCCCC3)no2)C1` (centres undefined), the INHIBITION turned out to be 41%.
The same measure for `c1cnnc(N2CCCC(NCc3cn4ccccc4n3)C2)c1` (centres undefined): 27.9%; for `NC(=O)CN1CCC(Nc2ccnc3ccc(Cl)cc23)CC1`: 15.1%; for `Cc1occc1C(=O)Nc1cnn(CCN2CCOCC2)c1`: -16.565%.
In the case of `Cc1ccc(Oc2ncccc2CNS(=O)(=O)N2CCOCC2)cn1`, the INHIBITION is on record as 70.1%.
For the molecule `c1ccc2c(c1)C(NC1CCCC1)CC21CCNCC1` (centres undefined), the INHIBITION is reported as 71.1%.
The same measure for `CC(CC(=O)c1ccco1)NC(=O)c1ccccn1` (centres undefined): 42.1%; for `CCn1cc(C(=O)N2CCCC(c3nccs3)C2)cn1` (centres undefined): 56%.
As for `COCc1cc(N(C)Cc2cc(C(C)(C)C)n[nH]2)ncn1`, the figure is -30.5%; as for `O=C(CC1[C@H]2CN(Cc3ccsc3)C[C@@H]12)N1CCCC1` (some centres undefined), 7.5%.
For the molecule `Cc1c(CN2CCOCC2)c(O)n(CCc2ccccc2)c(=O)c1C#N`, the INHIBITION is reported as 6%.
The same measure for `CCN1CCC2(CC1)CC(NC(=O)c1ccnnc1)c1ccccc12` (centres undefined): -9.42%; for `O=C1CCN(C(=O)NCc2ccccc2Oc2ccccc2)CCN1`: 11.4%.
In the case of `COc1nn(C)c2c1CCCN(C(=O)c1c[nH]cn1)C2`, the INHIBITION is 14%.
As for `Cn1ncc2c1CCCN(C(=O)C1CCC1)C2`, the figure is 10.855%; as for `O=C(c1cccnc1O)N1CCOC(c2ccc(Cl)cc2)C1` (centres undefined), 68.6%; as for `Cc1cc(CN(C)C(=O)NC2CCN(Cc3ccccn3)CC2)no1`, -26.6%.
As for `CCn1cc(NC(=O)C2CCN(CC(=O)NC(C)(C)CC)CC2)cn1`, the figure is 10%.
On to `COc1c(CNC2CCSc3ccc(F)cc32)c(C)nn1C` (centres undefined), for which the INHIBITION amounted to 75.2%.
`Cn1cnc2c1CCN(CC(O)c1ccc(S(C)(=O)=O)cc1)C2` (centres undefined): the INHIBITION was 57.6%.
Turning to `CN1CCC(NC(=O)c2cc(Br)cc(Cl)c2O)C1=O` (centres undefined), the INHIBITION is 20%.
As for `CCn1nc2c(cc1=O)CN(Cc1nc(-c3cccs3)no1)CC2`, the figure is 60.5%; as for `O=C(NCc1nccn1CCc1ccccc1)NCC1CCC1`, 44.5%.
Take `CS(=O)(=O)N1C[C@H](NC(=O)c2ccno2)[C@@H]2OCCC[C@@H]21`: the INHIBITION is on record as 38.5%.
In the case of `CNc1cccc(C2CCN(C(=O)c3cccnc3)CC2)n1`, the INHIBITION is recorded as -9.27%.
Consider `CC(C)NC(=O)N1C[C@@H]2C[C@H](C(=O)N3CCCC3)[C@H](C1)O2`, for which the INHIBITION was 43.9%.
Regarding `CN(C)C(=O)CO[C@@H]1CC[C@H]2[C@H]1OCCN2c1ncccn1`, the INHIBITION was 20.1%.
The same measure for `Cc1nc2cc(-c3nccn3C)nn2c(N2CCC(O)CC2)c1C`: 12.3%; for `O=C(NCCC1CN(C2CCCC2)CCO1)c1c[nH]c(=O)[nH]c1=O` (centres undefined): 8.08%.
As to `Cc1ccc(C#N)cc1NC(=O)NC1CCCN(c2ncccn2)C1` (centres undefined), the INHIBITION is on record as 42%.
As for `O=C(c1ccncn1)N1CCC[C@]2(C[C@@H](OCC3CC3)CO2)C1`, the figure is 42.7%; as for `O=C(C1CC1)N1CCN2C[C@@H](CO)[C@H](c3ccccc3)[C@H]2C1`, 49.5%.
The same measure for `CC(C)c1nc(C2CCCN2CC(=O)Nc2cccnc2)no1` (centres undefined): -17.6%; for `Cc1nc(CN2CCCC(NCc3cccc4ccccc34)C2)no1` (centres undefined): -18.8%; for `CCOCc1ccc(CNC(=O)N2CCC(C(N)=O)C2)cc1` (centres undefined): 25.6%.
The same measure for `CC(C)[C@@H]1CN(CC(=O)NCc2ccco2)C[C@H]1NS(=O)(=O)N(C)C`: 27.8%; for `CC(=O)N(Cc1ncc(C(C)C)o1)C1CCN(CCn2cncn2)C1` (centres undefined): -13.2335%.
As to `CN1C(=O)CO[C@H]2CCN(C(=O)Cc3ccc4c(c3)CCCC4)CC[C@@H]21`, the INHIBITION came to 10.65%.
As for `Cc1cc(C)c2cc(CNCc3cccnc3)c3nn(C)c(=O)n3c2c1`, the figure is 50.1%.
The same measure for `CCN(CC)CC1CN(Cc2ccc(C)s2)Cc2nccn2C1` (centres undefined): -30.6%.
With `COCCOc1ccc(NC(=O)N2CCOC(C(N)=O)C2)cc1F` (centres undefined), the INHIBITION is reported as 15.9%.
For the molecule `NC(=O)c1cn[nH]c1C1CCCN1C(=O)COc1ccccc1` (centres undefined), the INHIBITION is reported as 52.7%.
Turning to `CCc1nc2ccccc2c(=O)n1CC1(O)CCN(C(=O)C2CC2)CC1`, the INHIBITION was determined as 18.3%.
The same measure for `O=C(NCc1ccco1)c1nn(C2CCS(=O)(=O)C2)c2c1CCCC2` (centres undefined): -18.2%; for `c1ccc(CN2CCc3nnc(COc4ccccn4)n3CC2)nc1`: 21.5%.
With `O=C(c1cc[nH]n1)N1CCCC1C1CCN(Cc2ccccc2)CC1` (centres undefined), the INHIBITION is reported as 37.9%.
Take `CCOc1cccc(C(=O)N(CCC#N)Cc2ccccn2)c1`: the INHIBITION is given as 51.7%.
As to `O=C(N[C@H]1COC[C@@H]1N1CCCC1)c1csc(-c2cccs2)n1`, the INHIBITION is reported as 34.2%.
Regarding `CC(C)Oc1ccccc1CNC(=O)N1CCC(n2cncn2)CC1`, the INHIBITION is given as 51.3%.
As for `OCC(O)CN(CCN1CCOCC1)Cc1ccco1` (centres undefined), the figure is 43.9%; as for `COc1ccc(CN2C[C@@H]3COC[C@]3(COc3cccnc3)C2)cc1`, 24%.
As for `CCOc1ccccc1C(C(=O)O)N(C)Cc1nc(C)c[nH]1` (centres undefined), the figure is 21.1%; as for `OCCCNc1cccc(COC2CCCCC2)c1`, 17.5%; as for `CC(Nc1cccc2c1OCCO2)C(=O)Nc1ccc(Cl)cc1` (centres undefined), -10.3%.
The same measure for `COc1ccc(CNC2CCN(CCc3ccncc3)CC2)cc1O`: -4.86%; for `CC(C)(CO)Nc1c(NCc2ccncc2)c(=O)c1=O`: 32.8%; for `O=C(O)c1ccc(S(=O)(=O)Nc2cnn(CC(F)(F)F)c2)cc1`: 72.8%.
Take `Cc1ccc2c(c1)C1(CC(=O)Nc3[nH]ncc31)C(=O)N2C` (centres undefined): the INHIBITION was 21.5%.
The same measure for `COc1cccc(S(=O)(=O)N2C[C@H](OC)[C@]3(CCCO3)C2)c1`: 28.5%; for `CN(Cc1nnc(-c2cccs2)o1)C(C(N)=O)c1cccc(F)c1` (centres undefined): -15.3%.
The same measure for `CCc1nc(CNC(C)c2cccc(N3CCCC3=O)c2)cs1` (centres undefined): 10.8%.
In the case of `COc1cccc2ccc(CN3CCN(c4ncccn4)CC3)nc12`, the INHIBITION worked out at 39.8%.
For `c1cnc(-c2noc(C3CN(Cc4ccc5c(c4)CCO5)C3)n2)cn1`, the INHIBITION is on record as 58.5%.
As for `O=C(COc1ccccc1NCc1ccoc1)N1CCOCC1`, the figure is -5.22%; as for `CCc1c(C)nc(-n2nc(C3CC3)cc2NC(C)=O)[nH]c1=O`, 93.7%; as for `CC(C)Oc1ncnc2c1CCN(Cc1cccs1)CC2`, 40.7%.
The same measure for `Cc1cccc(CNC2CCCc3c2cnn3C)c1` (centres undefined): 25.1%; for `COc1ncc(CN2CCCC(c3[nH]ncc3S(C)(=O)=O)C2)cn1` (centres undefined): 7.05%; for `CCN(C(=O)c1nc2c(s1)CCCN2C)C(C)C`: 23.6%.
For the molecule `O=C(C[C@@H]1COC[C@H]2CN(CC3CC3)C[C@@H]12)N1CCCCO1`, the INHIBITION is 16.9%.
For the molecule `O=C(c1ccccc1C1CCNC1)N1CCC(N2CCC(O)CC2)CC1` (centres undefined), the INHIBITION is reported as 11.5%.
As for `CC(=O)N(Cc1ncc(C)o1)C1CCN(Cc2ccc(F)c(F)c2)C1` (centres undefined), the figure is 68.9%; as for `CC(C)n1cnnc1CNC(=O)c1cnn(-c2ccccc2)c1`, -20.3%; as for `CCC1CN(C(=O)NCCOc2ccc3c(c2)OCO3)CCO1` (centres undefined), 30.2%.
Take `O=C(COCC1CCCCO1)N1CCN(Cc2ccccc2F)C(=O)C1` (centres undefined): the INHIBITION is 45.6%.
Consider `CC(c1ccon1)N(C)C(=O)C1CCN(C(=O)C2CCC2)CC1` (centres undefined), for which the INHIBITION stood at 57.5%.
Turning to `COc1cccc(SCC(=O)N2CCC(N3CCCC3=O)CC2)c1`, the INHIBITION is listed as 43.9%.
In the case of `CN(C)CCN(Cc1ccc(Cl)cc1)C(=O)c1cc[nH]n1`, the INHIBITION is 10%.
As for `CCc1nnc(CN2CCCC2Cn2cc(C)cn2)o1` (centres undefined), the figure is -29.1%.
As for `Cn1cc(CN2CCC3(CCCN3S(C)(=O)=O)CC2)cn1`, the figure is 53.5%.
For `O=C(NCc1ccco1)[C@@H]1CC[C@@H]2[C@@H](CCN2Cc2ccc(F)cc2)O1`, the INHIBITION is on record as 5.87%.
`CC(C)c1nnc(NC(=O)Cc2csc(-c3nnc[nH]3)n2)s1`: the INHIBITION worked out at 76.7%.
As for `Cc1ccc(CN2CCN(C(=O)c3ccc(CO)cc3)C(C)C2=O)cc1` (centres undefined), the figure is 60.3%; as for `CC(Cn1cccn1)NCc1csc(COc2ccc(F)cc2)n1` (centres undefined), 33.7%.
Consider `CCOC(=O)CSc1nnc([C@@H](N)CC(C)C)o1`, for which the INHIBITION was determined as 12.3%.
The same measure for `Cc1cccc(CN2CCc3c(CNC(=O)CC#N)nn(C)c3C2)n1`: 44.2%; for `Cc1cc(C)nc(Nc2ccc(C3CCCCN3)cn2)n1` (centres undefined): -0.232%; for `COCCc1noc(CN2CCN(c3ccc(OC)cc3)C(=O)C2C)n1` (centres undefined): 3.3%.
`COc1ccc(CN2CCC(CO)(Cc3ccc(Cl)cc3)CC2)c(O)c1`: the INHIBITION worked out at 31.6%.
Consider `CC(=O)N1CCC(c2ccnc(Nc3cnccn3)n2)C1` (centres undefined), for which the INHIBITION was determined as 50.6%.
